Laboratory results reported in PubChem BioAssay (EPA / NIEHS).
Inconclusive results are not listed. Calls of active or inactive are those of the source. How the source made its calls, unless noted: active means hit-call score of the fitted dose curve at least 0.9, where 1 is the maximum; inactive means score below 0.9.

Tests used:
[1] = CCTE_Harrill_HTTr_Viability_MCF7: CCTE's 6-hour Cell Viability Assessment for the High-Throughput Transcriptomics (HTTr) Platform, in MCF-7 cells cultured in DMEM + 10% fetal bovine serum, Harrill Lab (AID 2284010)
Procedure, shortened: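 PI exclusion, high-content imaging; 8-pt dilution series, 6 h exposure; bidirectional fit vs DMSO (neg. ctrl/baseline); gain of signal = loss of membrane integrity.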

[2] = CCTE_Harrill_HTTr_Apoptosis_MCF7: CCTE's 6-hour Apoptosis Assessment for the High-Throughput Transcriptomics (HTTr) Platform, in MCF-7 cells cultured in DMEM + 10% fetal bovine serum, Harrill Lab (AID 2284011)
Procedure, shortened: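 MCF-7 (DMEM + 10% FBS), 384-well; 8-pt dilution series, 6 h chemical exposure; caspase-3/7 activation via CellEvent Caspase 3/7 Green, HCI; bidirectional fit vs DMSO.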

[3] = CCTE_Harrill_HTTr_CellCount_MCF7: CCTE's Cell Proliferation Assessment for the High-Throughput Transcriptomics (HTTr) Platform, Harrill Lab (AID 2284012; active means hit-call score of the fitted dose curve at least 0.9, where 1 is the maximum;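 further: count of Hoechst-stained nuclei per well by high-content imaging in MCF-7 cells; cells exposed to compound for six hours; intended direction is loss of nuclei count meaning fewer cells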)
Procedure, shortened: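 Readout: Hoechst nuclear count by high-content imaging. MCF-7, 8-point dilution series, 6 h exposure. Bidirectional fit vs DMSO baseline.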

Row | SMILES | outcome [1] | outcome [2] | outcome [3] | AC50 [2]
1 | C#C[C@]1(O)CC[C@H]2[C@@H]3CCC4=CC(=O)CC[C@@H]4[C@H]3CC[C@@]21C | inactive | inactive | inactive | –
2 | CCCCC(CC)COC(=O)CCCCC(=O)OCc1ccccc1 (centres undefined) | inactive | inactive | inactive | –
3 | CC[C@H](C)[C@@H](C(=O)O)n1sc2ccccc2c1=O | inactive | inactive | inactive | –
4 | CC(O)CO (centres undefined) | inactive | inactive | inactive | –
5 | COc1cc(CCC(=O)CC(=O)CCc2ccc(O)c(OC)c2)ccc1O | inactive | inactive | inactive | –
6 | c1ccc2c(c1)Cc1ccccc1-2 | inactive | inactive | inactive | –
7 | CCCCCCC(=O)O | inactive | inactive | inactive | –
8 | Cc1cc(C)c(O)c(C)c1 | inactive | inactive | inactive | –
9 | COCC(C)OCC(C)O (centres undefined) | inactive | inactive | inactive | –
10 | COc1ccc([N+](=O)[O-])cc1N | inactive | inactive | inactive | –
11 | C[C@@H]1C[C@H]2[C@@H]3CCC4=CC(=O)C=C[C@]4(C)[C@@]3(F)[C@@H](O)C[C@]2(C)[C@@]1(O)C(=O)COP(=O)(O)O | inactive | inactive | inactive | –
12 | O=C(/C=C/c1ccc(O)cc1)CC(=O)/C=C/c1ccc(O)cc1 | inactive | inactive | inactive | –
13 | CCCCC[C@H](O)CC(=O)CCc1ccc(O)c(OC)c1 | inactive | inactive | inactive | –
14 | O=C1OC2(c3ccccc31)c1cc(Br)c(O)c(Br)c1Oc1c2cc(Br)c(O)c1Br | inactive | – | inactive | 1.92 µM (active)
15 | CCN(CC)CCNc1ccc(CNC=O)c2sc3ccc(OC)cc3c(=O)c12 | inactive | inactive | inactive | –
16 | OCCC(F)(F)C(F)(F)C(F)(F)C(F)(F)C(F)(F)C(F)(F)F | inactive | inactive | inactive | –
17 | ClC1=C(Cl)C(Cl)(Cl)C(Cl)=C1Cl | inactive | inactive | inactive | –
18 | CCOC(=O)CC(O)(CC(=O)OCC)C(=O)OCC | inactive | inactive | inactive | –
19 | COC(=O)CCCCC(=O)OC | inactive | inactive | inactive | –
20 | C=C(C)C(=O)OCCC(F)(F)C(F)(F)C(F)(F)C(F)(F)C(F)(F)C(F)(F)F | inactive | inactive | inactive | –
21 | OC1CCCCC1 | inactive | inactive | inactive | –
22 | CCCCCCCCOC(=O)CCCCCCCCC(=O)OCCCCCCCC | inactive | inactive | inactive | –
23 | CCCCOCCO | inactive | inactive | inactive | –
24 | CC(C)(C)c1cccc(C(C)(C)C)c1O | inactive | inactive | inactive | –
25 | CC(C)(C)c1ccc(O)c(C(C)(C)C)c1 | inactive | inactive | inactive | –
26 | CCC(C)(C)C1CCC(O)CC1 (centres undefined) | inactive | inactive | inactive | –
27 | CCCCCCCCC(=O)O | inactive | inactive | inactive | –
28 | CC1=C(/C=C/C(C)=C/C=C/C(C)=C/C(=O)O)C(C)(C)CCC1 | inactive | inactive | inactive | –
29 | O=C(OCCOCCOC(=O)c1ccccc1)c1ccccc1 | inactive | inactive | inactive | –
30 | N#C[C@@H]1CC(F)(F)CN1C(=O)CNC1CC2CCC(C1)N2c1ncccn1 (some centres undefined) | inactive | inactive | – | –
